Data published in PubChem BioAssay (NCATS).
Values joined by “and” are separate entries in the source; they are usually repeats but may differ in a detail not shown here. Equal values may be shown once. Inconclusive results are not listed. Unmarked numbers belong to inactive results. Active and inactive are the calls of the source. Calls come from the whole dose curve.

biological target: Bile acid receptor (Homo sapiens) (UniProt Q96RI1); experiment: qHTS assay for small molecule agonists of farnesoid X receptor signaling (AID 588527); conditions: HEK293T FXR-UAS-bla, beta-lactamase ratio, 16 h; activation: hits give high values;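 note: 0% = vehicle basal and 100% = reference agonist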
How it was run: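 Read-out: beta-lactamase reporter fluorescence with CCF4 substrate in GeneBLAzer FXR-UAS-bla HEK293T cells, after 16 h compound exposure at 37 C. Response scaled between DMSO basal (0%) and chenodeoxycholic acid at 100 uM (100%).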

Bile acid receptor (Homo sapiens), sequence (Q96RI1 whole entry, looked up): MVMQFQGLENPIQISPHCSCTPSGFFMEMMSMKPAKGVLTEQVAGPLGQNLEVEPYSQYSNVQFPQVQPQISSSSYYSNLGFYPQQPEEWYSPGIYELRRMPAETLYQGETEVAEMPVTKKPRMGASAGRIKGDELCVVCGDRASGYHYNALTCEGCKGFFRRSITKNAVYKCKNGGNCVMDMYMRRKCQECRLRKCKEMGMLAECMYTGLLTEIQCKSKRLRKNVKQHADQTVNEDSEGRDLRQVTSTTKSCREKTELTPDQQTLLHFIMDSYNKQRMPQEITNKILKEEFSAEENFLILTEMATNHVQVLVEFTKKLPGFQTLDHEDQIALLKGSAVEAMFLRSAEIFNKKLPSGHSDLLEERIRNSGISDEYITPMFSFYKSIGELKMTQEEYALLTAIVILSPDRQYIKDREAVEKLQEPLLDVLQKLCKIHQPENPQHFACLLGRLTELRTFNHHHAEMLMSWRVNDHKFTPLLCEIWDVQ

Row | Structure (SMILES) | activation
1 | O=C(O)c1ccccc1[N+](=O)[O-] | -1.37%
2 | CC(=O)CC(=O)Nc1ccc(C)cc1C | 0.192%
3 | Cc1ccc(C)o1 | 1.14%
4 | C/C(Cl)=C/CCl | 0.345%
5 | Cc1ccc(C(=O)c2ccccc2)cc1 | -0.352%
6 | Cc1ccc(C#N)cc1 | -2.61%
7 | CCCCCCCC/C=C\CCCCCCCC(=O)N(CCO)CCO | 0.527%
8 | Cc1cc(C(C)(C)CC(C)(C)C)ccc1OCCOCC[N+](C)(C)Cc1ccccc1 | -0.746%
9 | O=[N+]([O-])c1ccc(NCCO)c(OCCO)c1 | -1.27%
10 | Cc1ccc(Cl)cc1 | -1.75%
11 | C=CC(=O)OCC[N+](C)(C)C | -2.87%
12 | Cc1c(N)cccc1Cl | -0.769%
13 | Cl[Si](Cl)(c1ccccc1)c1ccccc1 | 3.41%
14 | CCc1c(C(=O)O)c(=O)cnn1-c1ccc(Cl)cc1 | 1.28%
15 | CCCCC(CC)COP(=O)(O)OCC(CC)CCCC (stereo not given) | -0.5%
16 | CC(C)CCCCCCc1ccc(O)cc1 | 6.07%
17 | COc1ccc([N+](=O)[O-])cc1N | 0.186% and -0.616%
18 | CCOC(=O)NCCOc1ccc(Oc2ccccc2)cc1 | 2.99%
19 | Cc1ncc[nH]1 | -1.48%
20 | CCCCC | -0.0908%

Row | Structure (SMILES) | activation
21 | C[Si](C)(C)Cl | 1.08%
22 | Cn1c(=O)[nH]c(=O)n(C2CCC(O)CC2)c1=O (stereo not given) | -4.56%
23 | C=Cc1ccccc1C=C | -0.167%
24 | COc1cccc2sc(N)nc12 | -1.11%
25 | CCCCOCC(C)OCC(C)O (stereo not given) | 5.12%
26 | CCCCCCCCCCCCOCC1CO1 (stereo not given) | -0.164%
27 | CCCCC(CC)COS(=O)(=O)O (stereo not given) | 1.45%
28 | O=C1OC(O)C(C(Cl)Cl)=C1Cl (stereo not given) | 16.6%
29 | CCCCCCCCCCCCCCCCN(C)C | 3.83%
30 | CCc1ccccc1O | -1.44%
31 | Nc1ncnc2c1ncn2[C@H]1CC[C@@H](CO)O1 | 0.029% and -3.36%
32 | Cc1ccccc1Br | -2.02%
33 | NCCCCCCCCCCC(=O)O | 1.65%
34 | CSCCC=O | -2.56%
35 | CCO[Si](CCCN)(OCC)OCC | -1.61% and 1.5%
36 | CN=C(N)NCC1CCOC1 (stereo not given) | -3.33% and 1.46%
37 | C1OCOCO1 | -0.63%
38 | C=C(C)C(=O)OCC(CC)(COC(=O)C(=C)C)COC(=O)C(=C)C | -1.88%
39 | CC(COc1ccc(C(C)(C)C)cc1)OS(=O)OCCCl (stereo not given) | 3.02%
40 | COC(=O)c1ccc(C=O)cc1 | 0.0505% and 0.394%

biological target: Peroxisome proliferator-activated receptor delta (Homo sapiens) (UniProt Q03181); experiment: qHTS assay for small molecule agonists of peroxisome proliferator-activated receptor delta signaling (AID 588534); conditions: HEK293T PPARdelta-UAS-bla, beta-lactamase ratio, 18 h; series mostly up to 76.7 µM; activation: at the top concentration;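 note: 0% = DMSO basal wells and 100% = positive control agonist at 10 µM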
How it was run: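 Agonist-mode beta-lactamase reporter readout (CCF4 dye, 2 h at RT) after 18 h at 37 °C exposure to a titration; Hill-equation fitting gave EC50 and maximal response.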

Peroxisome proliferator-activated receptor delta (Homo sapiens), sequence (Q03181 whole entry, looked up): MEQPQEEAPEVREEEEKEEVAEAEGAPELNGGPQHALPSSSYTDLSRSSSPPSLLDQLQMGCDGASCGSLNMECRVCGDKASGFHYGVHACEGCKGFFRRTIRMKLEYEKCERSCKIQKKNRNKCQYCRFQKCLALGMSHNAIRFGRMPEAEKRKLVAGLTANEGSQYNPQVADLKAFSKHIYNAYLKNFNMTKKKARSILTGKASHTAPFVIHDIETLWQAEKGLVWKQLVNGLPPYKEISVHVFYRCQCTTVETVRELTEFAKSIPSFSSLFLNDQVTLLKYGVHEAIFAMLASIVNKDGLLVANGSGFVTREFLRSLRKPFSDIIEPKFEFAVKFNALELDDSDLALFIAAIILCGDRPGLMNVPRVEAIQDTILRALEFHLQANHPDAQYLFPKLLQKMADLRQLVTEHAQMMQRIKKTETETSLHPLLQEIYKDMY

Row | Structure (SMILES) | activation | outcome
41 | O=C(O)c1ccccc1[N+](=O)[O-] | 10.5% | 
42 | CC(=O)CC(=O)Nc1ccc(C)cc1C | -11.2% | 
43 | Cc1ccc(C)o1 | 6.27% | 
44 | C/C(Cl)=C/CCl | -5.25% | 
45 | Cc1ccc(C(=O)c2ccccc2)cc1 | -3.48% | 
46 | Cc1ccc(C#N)cc1 | 6.75% | 
47 | CCCCCCCC/C=C\CCCCCCCC(=O)N(CCO)CCO | -8.61% | 
48 | Cc1cc(C(C)(C)CC(C)(C)C)ccc1OCCOCC[N+](C)(C)Cc1ccccc1 | -10.7% | 
49 | O=[N+]([O-])c1ccc(NCCO)c(OCCO)c1 | 10.8% | 
50 | Cc1ccc(Cl)cc1 | 2.54% | 
51 | C=CC(=O)OCC[N+](C)(C)C | -4.55% | 
52 | Cc1c(N)cccc1Cl | -1.13% | 
53 | Cl[Si](Cl)(c1ccccc1)c1ccccc1 | -1.87% | 
54 | CCc1c(C(=O)O)c(=O)cnn1-c1ccc(Cl)cc1 | 4.62% | 
55 | CCCCC(CC)COP(=O)(O)OCC(CC)CCCC (stereo not given) | -4.48% | 
56 | CC(C)CCCCCCc1ccc(O)cc1 | -1.35% | 
57 | COc1ccc([N+](=O)[O-])cc1N |  | inactive
58 | CCOC(=O)NCCOc1ccc(Oc2ccccc2)cc1 | 0.319% | 
59 | Cc1ncc[nH]1 | -2.7% | 
60 | CCCCC | 10.7% | 

Row | Structure (SMILES) | activation | outcome
61 | C[Si](C)(C)Cl | 1.51% | 
62 | Cn1c(=O)[nH]c(=O)n(C2CCC(O)CC2)c1=O (stereo not given) | 0.347% | 
63 | C=Cc1ccccc1C=C | 5.96% | 
64 | COc1cccc2sc(N)nc12 | 9.63% | 
65 | CCCCOCC(C)OCC(C)O (stereo not given) | 4.45% | 
66 | CCCCCCCCCCCCOCC1CO1 (stereo not given) | -1.61% | 
67 | CCCCC(CC)COS(=O)(=O)O (stereo not given) | 9.13% | 
68 | O=C1OC(O)C(C(Cl)Cl)=C1Cl (stereo not given) | -14.2% | 
69 | CCCCCCCCCCCCCCCCN(C)C | 2.03% | 
70 | CCc1ccccc1O | 4.27% | 
71 | Nc1ncnc2c1ncn2[C@H]1CC[C@@H](CO)O1 |  | inactive
72 | Cc1ccccc1Br | 0.0217% | 
73 | NCCCCCCCCCCC(=O)O | 1.71% | 
74 | CSCCC=O | -1.86% | 
75 | CCO[Si](CCCN)(OCC)OCC |  | inactive
76 | CN=C(N)NCC1CCOC1 (stereo not given) |  | inactive
77 | C1OCOCO1 | 0.0384% | 
78 | C=C(C)C(=O)OCC(CC)(COC(=O)C(=C)C)COC(=O)C(=C)C | -4.33% | 
79 | CC(COc1ccc(C(C)(C)C)cc1)OS(=O)OCCCl (stereo not given) | -7.63% | 
80 | COC(=O)c1ccc(C=O)cc1 | -4.93% | 
